High-throughput results: PubChem BioAssay, several laboratories
A selection: hits, their analogues and other compounds. The true share with any hit is near 2%.
S1P4 ag = activates the human S1P4 receptor | activation, % at 4.98 µM | 220,000 tested, 0.35% active | O95977 | S1P4-expressing cell line, agonist reporter assay | AID 1509; in the data active = activation above about 11%;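 also: 0% = DMSO vehicle and 100% = reference agonist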
S1P3 antagonist = antagonists of human S1P3 receptor | CHO S1P3 NFAT-BLA reporter, FRET fluorescence, antagonist mode | inhibition, % at 4.98 µM | 170,000 tested, 0.27% active;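 active = inhibition above the plate cutoff, the mean inhibition of test wells on that plate plus 3 SD, cut at about 28% in these data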;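 also: cells challenged with S1P at its EC80 of 0.8 µM; blue over green emission ratio from cleaved BLA substrate after 4 h stimulation; 0% = S1P-stimulated wells and 100% = unstimulated DMSO-only wells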
S1P4 antagonist = antagonists of human S1P4 receptor | O95977 | S1P4-expressing cells, antagonist mode, reporter read-out | inhibition, % at 4.98 µM | 220,000 tested, 0.26% active | AID 1510; in the data active = inhibition above about 29%;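 also: 0% = wells stimulated with agonist and 100% = vehicle wells without agonist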
EP2 modulator = modulators of human EP2 prostaglandin E2 receptor; P43116; EP2-expressing cells, cAMP HTRF FRET, PGE2 co-stimulation; induction, % at 25 µM; 260,000 tested, 0.83% active; AID 940;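 active = compounds whose cAMP rise, as percent of the full-agonist control response, exceeds 60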;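 also: rat C6 glioma line stably carrying human EP2 under a CMV promoter; the protocol text gives 20 µM as final concentration; 100% = response of wells given 1 µM PGE2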
Target sequence (P43116 whole entry, looked up): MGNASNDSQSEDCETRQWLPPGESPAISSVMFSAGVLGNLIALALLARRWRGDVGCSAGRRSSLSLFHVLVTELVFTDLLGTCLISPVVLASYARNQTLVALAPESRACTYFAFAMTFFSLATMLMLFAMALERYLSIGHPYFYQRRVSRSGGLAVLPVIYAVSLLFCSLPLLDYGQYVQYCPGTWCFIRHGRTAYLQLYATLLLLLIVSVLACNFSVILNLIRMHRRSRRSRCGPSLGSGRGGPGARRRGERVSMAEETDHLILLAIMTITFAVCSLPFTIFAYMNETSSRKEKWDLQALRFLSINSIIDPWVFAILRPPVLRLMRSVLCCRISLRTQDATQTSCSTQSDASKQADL
PGE2 EP2 inh = EP2 receptor (human) inhibition; C6 glioma cells expressing human EP2, cAMP TR-FRET; cells stimulated with saturating PGE2; inhibition, % at 25 µM; P43116; 260,000 tested, 0.52% active;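 active = percent inhibition above 40 after rounding to a whole number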;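 also: rat C6 glioma host cells with rolipram phosphodiesterase inhibitor present; the protocol text gives 20 µM as final concentration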
S1P4 antag cf = confirmation of human S1P4 receptor antagonists; inhibition, % at 4.98 µM; 520 tested, 71% active; shares compounds with S1P4 antagonist; AID 1524; S1P4-expressing cell line, antagonist mode, reporter read-out; in the data active = inhibition above about 30%
S1P1 antag = counter-screen for S1P4 antagonists: antagonists of human S1P1 | 520 tested, 37% active | AID 1564 | shares compounds with S1P4 antagonist | inhibition, % at 4.98 µM | cell-based S1P1 antagonist counterscreen, inhibition; in the data active = inhibition above about 40%;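 also: receptor stimulated with S1P near its EC80; 0% = agonist stimulated wells and 100% = vehicle only wells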
An asterisk follows results filed as active; x = not tested or not shown.

SMILES	S1P4 ag	S1P3 antagonist	S1P4 antagonist	EP2 modulator	PGE2 EP2 inh	S1P4 antag cf	S1P1 antag
O=C(Cn1ncc(Cl)c(Cl)c1=O)N1CCN(Cc2ccccc2)CC1	-2.5	-13.7	71.1*	-10.3	10.5	118.0*	60.6*
Cc1cc(NC(=O)c2ccccc2-c2ccccc2)ccc1Br	-0.9	-0.9	37.0*	25.4	4.5	31.6*	13.8
CCC(CC)NC(=O)CO/N=C/c1ccccc1OC(F)F	1.1	-19.4	38.7*	-31.3	6.6	0.5	-5.7
O=C(Nc1ccc(OCC(F)(F)C(F)F)c(C(F)(F)F)c1)c1ccccc1O	2.7	x	-2.9	-18.7	14.6	x	x
N#Cc1cc(Oc2cccc3cccnc23)c(-n2nnc3ccccc32)cc1C#N	7.4	x	33.6*	-0.2	5.2	11.7	-19.7
COc1ccc(-c2oc3ncnc(NCCN4CCOCC4)c3c2-c2ccc(OC)cc2)cc1	1.0	5.6	3.4	x	16.1	x	x
Cc1cc(Cl)n2c(nc3cc(F)c(F)cc32)c1C#N	3.1	-10.3	31.0*	-45.0	8.7	111.8*	80.7*
COc1ccc(C(=O)C(CN2CCOCC2)c2ccccc2)cc1 (centres undefined)	-2.6	x	45.0*	24.0	2.7	30.6*	19.4
CC1(C)C(=O)Nc2ccccc2N1C(=O)Cn1ncc(Cl)c(Cl)c1=O	0.2	-3.0	94.8*	-24.3	12.8	86.7*	33.3
Cc1ccc(/C=N/N2CCN(Cc3ccccc3)CC2)o1	2.6	x	8.4	-24.7	10.1	x	x
Cc1cc2nc(C3CCCN3C(=O)Cc3ccc(-n4cnnn4)cc3)[nH]c2cc1C (centres undefined)	x	x	x	-18.4	6.6	x	x
COc1cc2cc(C(c3nnnn3C3CCCC3)N3CCc4ccccc43)c(=O)[nH]c2cc1OC (centres undefined)	-3.4	0.1	-6.2	19.3	x	x	x
COc1ccc(CNC2CCCC2)c(OC)c1OC	0.7	x	-5.1	49.5	10.6	x	x
Cc1cccc(C)c1N(CC(=O)N1CCN(c2ccccc2F)CC1)S(C)(=O)=O	-0.3	-8.6	3.5	-57.7	4.4	x	x
Cc1ccc(/C(O)=C2/C(=O)C(=O)OC2c2ccc(Cl)cc2)cc1 (centres undefined)	-0.2	x	-0.3	30.6	34.9	x	x
Cc1cccc(CSc2cccc3cccnc23)c1	-1.6	x	38.6*	6.4	10.5	95.6*	64.7*
CNCc1ccccc1Sc1cccc(O)c1	1.4	4.5	-4.9	6.7	7.2	x	x
Cc1ccc(CN(Cc2cc3cccc(C)c3n3nnnc23)C(=O)c2cccnc2)cc1	x	x	x	-12.1	8.8	x	x
CN(C)CC(CCC(CN(C)C)C(=O)c1ccccc1)C(=O)c1ccccc1 (centres undefined)	-0.4	8.4	41.3*	-35.1	8.6	110.5*	39.3
CN(C(=O)COC(=O)c1nc(Cl)c(Cl)c(Cl)c1Cl)C1CCS(=O)(=O)C1 (centres undefined)	1.0	2.2	39.5*	-38.4	7.9	73.8*	8.9
COc1ccc(N(C(=O)CCl)C(C(=O)NCCc2ccccc2)c2cccs2)cc1 (centres undefined)	0.4	-7.7	29.9*	16.5	7.3	99.1*	15.5
O=C(NCc1cccnc1)/C(=C\c1ccc(-c2ccc(Cl)c(Cl)c2)o1)S(=O)(=O)c1ccccc1	-0.9	10.0	57.9*	-48.2	1.8	108.0*	48.4*
O=[N+]([O-])c1ccc(N/N=C/c2c[nH]c3ccccc23)cc1	-3.1	x	36.6*	-15.5	25.5	50.0*	78.2*
Cc1cc(C)n(C(=O)CCCCCCCC(=O)n2nc(C)cc2C)n1	2.6	x	-8.9	28.0	7.5	x	x
CC(=O)N1CCc2c(sc(NC(=O)c3ccc([N+](=O)[O-])o3)c2C#N)C1	0.2	1.7	33.4*	-20.6	4.2	82.0*	33.7
SMILES	S1P4 ag	S1P3 antagonist	S1P4 antagonist	EP2 modulator	PGE2 EP2 inh	S1P4 antag cf	S1P1 antag
COCCn1c2ccccc2n2c(=O)n(CC(=O)N3CCCCC3C)nc12 (centres undefined)	x	x	x	-10.4	7.9	x	x
CN(C)CCCNC(=O)CN1N=C(c2ccccc2)Cn2c(cc3sccc32)C1=O	x	x	x	-51.9	7.8	x	x
CS(=O)(=O)N1CCc2cc(C(=O)NC3(c4ccc5c(c4)OCO5)CCCC3)ccc21	x	x	x	-15.7	5.1	x	x
O=C(/C=C/c1ccccc1)CC(O)(c1ccccc1)C(F)(F)C(F)F (centres undefined)	-3.1	x	58.5*	2.8	14.0	106.4*	33.2
CCOC(=O)C1C2C=CC3(CN(c4cccc5ccccc45)C(=O)C13)O2 (centres undefined)	x	x	x	-53.0	4.4	x	x
O=c1ccsn1Cc1ccccc1	-0.5	-22.4	33.2*	-43.0	65.1*	36.5*	15.5
CCCn1c(O)c(N=NC(=O)c2ccco2)c2ccccc21	2.1	-10.5	-15.0	5.2	8.4	x	x
Cc1ccc(CNC(=O)NCc2ccccc2)cc1	0.6	11.7	-8.3	-11.8	4.1	x	x
O=C(CC(SCCO)c1ccc2c(c1)OCO2)c1cccs1 (centres undefined)	-0.6	-10.8	36.5*	-37.1	7.4	28.5	-20.6
COc1ccc([C@@H]2CN(C(=O)c3cccs3)C[C@H]2C(=O)O)cc1	x	x	x	-47.7	4.8	x	x
O=C(CSc1nnc(COc2cccc3ccccc23)o1)c1ccccc1	x	x	x	-69.0	4.1	x	x
N#Cc1ccc(/C=C/C(=O)c2cccnc2)cc1	0.6	-4.6	44.3*	-8.1	4.2	53.5*	52.3*
COc1cccc(-n2nnnc2S(C)(=O)=O)c1	0.2	x	42.0*	-9.0	18.5	110.3*	17.0
O=C(CCC(=O)Nc1ccc(OCc2ccccc2)cc1)NCc1ccco1	x	x	x	-4.3	2.9	x	x
CC1=C(C#N)c2nc(N)c(C#N)c(C)c2/C1=C/c1cccc(F)c1	x	x	x	-86.6	27.4	x	x
Fc1ccccc1-c1nc(-c2ccc(Cl)cc2)no1	-1.5	x	-7.1	x	-0.3	x	x
